According to PubChem BioAssay (EPA / NIEHS):
“And” between values parts separate entries of the source, which are not always exact repeats. Identical values can stand only once. Inconclusive results are not listed. Some structures have more than one record in an assay (separate samples or runs), and their calls can disagree. The source made the active and inactive calls. The calls were made as follows, unless noted: active = hit-call score of the fitted dose curve at least 0.9, where 1 is the maximum; inconclusive = response in the unintended direction; inactive = score below 0.9.

Columns and labels:
[1] = ATG_TCF_b_cat_CIS: Attagene CIS-FACTORIAL HepG2 Assay for human T-Cell-Factor with beta-catenin (TCF/b-cat) (AID 2282965; active = hit-call score of the fitted dose curve at least 0.9, where 1 is the maximum; inactive = score below 0.9); conditions: HepG2 TCF/beta-catenin cis-reporter transcription, actives raise or lower the signal
In short: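 HepG2 cells transiently transfected with multiple cis-promoter-regulated reporter transcription units, so endogenous transcription factor activity is measured. Reporter mRNA read 24 hours after dosing by RT-PCR, fluorescent labelling and capillary electrophoresis; bidirectional fitting against DMSO.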

[2] = ATG_TAL_CIS: Attagene CIS-FACTORIAL HepG2 Assay for human TAL Basal Promoter (AID 2282966; active = hit-call score of the fitted dose curve at least 0.9, where 1 is the maximum; inactive = score below 0.9;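 also: background control endpoint measuring basal TAL promoter reporter mRNA not a specific factor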); conditions: HepG2 Attagene cis-factorial TAL promoter reporter; actives raise or lower the signal
In short: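 Human hepatoma HepG2 cells, transfected with promoter-regulated reporter units, were treated 24 h. Reporter transcript levels, measured through RT-PCR and capillary electrophoresis, were fitted for gain or loss relative to DMSO.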

[3] = ATG_TGFb_CIS: Attagene CIS-FACTORIAL HepG2 Assay for human Transforming Growth Factor (TGF) (AID 2282967; active = hit-call score of the fitted dose curve at least 0.9, where 1 is the maximum; inactive = score below 0.9); conditions: HepG2 Attagene CIS TGFb reporter, mRNA transcription; actives raise or lower the signal
In short: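 Endogenous TGFB1-linked transcription factor activity read as reporter mRNA via RT-PCR and capillary electrophoresis, 24 h after dosing transiently transfected HepG2 cells. Gain or loss of signal fitted relative to DMSO.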

[4] = ATG_VDRE_CIS: Attagene CIS-FACTORIAL HepG2 Assay for human Vitamin D Receptor Element (VDRE) (AID 2282968; active = hit-call score of the fitted dose curve at least 0.9, where 1 is the maximum; inactive = score below 0.9); conditions: HepG2 VDRE cis-reporter transcription, actives raise or lower the signal
In short: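 Steps: transfect HepG2 with multiple reporter transcription units; dose chemicals 24 h; isolate RNA; RT-PCR; label with 6-FAM primer extension; HpaI digest; capillary electrophoresis. Curves fitted both directions against DMSO.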

[5] = molecular target: Nuclear receptor subfamily 1 group I member 3 (Homo sapiens) (UniProt Q14994); assay: ATG_CAR_TRANS: Attagene TRANS-FACTORIAL HepG2 Assay for human Constitutive Androstane Receptor (CAR) (AID 2282969); conditions: HepG2 Attagene TRANS-FACTORIAL CAR reporter;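 also: activators raise reporter mRNA above DMSO so AC50 marks induction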
Nuclear receptor subfamily 1 group I member 3 (Homo sapiens), sequence (Q14994 whole entry, looked up, the tested form may be a part): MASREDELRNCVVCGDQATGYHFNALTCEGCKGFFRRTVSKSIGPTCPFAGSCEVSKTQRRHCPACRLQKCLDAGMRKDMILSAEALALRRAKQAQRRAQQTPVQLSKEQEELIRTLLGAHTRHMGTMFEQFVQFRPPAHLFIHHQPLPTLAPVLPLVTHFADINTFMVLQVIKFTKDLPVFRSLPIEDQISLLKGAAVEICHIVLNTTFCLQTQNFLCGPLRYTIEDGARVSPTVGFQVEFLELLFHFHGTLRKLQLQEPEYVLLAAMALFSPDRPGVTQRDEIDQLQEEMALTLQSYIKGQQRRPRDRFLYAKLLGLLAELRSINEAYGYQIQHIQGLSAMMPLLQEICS
In short: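 Steps: transient transfection of HepG2 with multiple GAL4-UAS reporter units; 24 h compound incubation; RNA isolation, RT-PCR, 6-FAM primer extension, HpaI digest; capillary electrophoresis. Gain-of-signal relative to DMSO negative control.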

[6] = molecular target: X-box-binding protein 1 (Homo sapiens) (UniProt P17861); assay: ATG_Xbp1_CIS: Attagene CIS-FACTORIAL HepG2 Assay for human X-box Binding Protein 1 (XBP1) (AID 2282972; active = hit-call score of the fitted dose curve at least 0.9, where 1 is the maximum; inactive = score below 0.9); conditions: HepG2 XBP1 cis-element reporter, Attagene multiplex; actives raise or lower the signal
X-box-binding protein 1 (Homo sapiens), sequence (P17861 whole entry, looked up): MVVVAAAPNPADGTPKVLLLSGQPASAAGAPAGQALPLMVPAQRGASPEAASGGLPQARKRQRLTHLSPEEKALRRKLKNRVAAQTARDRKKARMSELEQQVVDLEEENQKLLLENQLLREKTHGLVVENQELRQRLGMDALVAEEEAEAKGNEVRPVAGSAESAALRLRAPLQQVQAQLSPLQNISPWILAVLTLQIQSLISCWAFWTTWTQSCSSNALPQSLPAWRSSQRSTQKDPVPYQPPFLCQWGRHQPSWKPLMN
In short: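 Multiplexed cis-reporter readout in transfected HepG2 liver cells. Exposure lasted 24 hours. Activity in either direction was fitted against DMSO as negative control and baseline.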

[7] = ATG_M_19_TRANS: Attagene TRANS-FACTORIAL HepG2 Assay for M19 Transcription Factor (Internal Marker) (AID 2282974); conditions: HepG2 Attagene TRANS-FACTORIAL M19 internal marker reporter
In short: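 24 h chemical exposure of transiently transfected HepG2 (MRTU library). RNA → oligo(dT) RT → PCR → 6-FAM labelling → HpaI cut → CE fluorescence. Positive-direction fit vs DMSO baseline; background internal-marker readout.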

[8] = molecular target: Glucocorticoid receptor (Homo sapiens) (UniProt P04150); assay: ATG_GR_TRANS: Attagene TRANS-FACTORIAL HepG2 Assay for human Glucocorticoid Receptor (GR) (AID 2282978); conditions: HepG2 Attagene TRANS GR reporter, mRNA transcription;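 also: activators score as hits since higher reporter transcript over DMSO is fitted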
Glucocorticoid receptor (Homo sapiens), sequence (P04150 whole entry, looked up, the tested form may be a part): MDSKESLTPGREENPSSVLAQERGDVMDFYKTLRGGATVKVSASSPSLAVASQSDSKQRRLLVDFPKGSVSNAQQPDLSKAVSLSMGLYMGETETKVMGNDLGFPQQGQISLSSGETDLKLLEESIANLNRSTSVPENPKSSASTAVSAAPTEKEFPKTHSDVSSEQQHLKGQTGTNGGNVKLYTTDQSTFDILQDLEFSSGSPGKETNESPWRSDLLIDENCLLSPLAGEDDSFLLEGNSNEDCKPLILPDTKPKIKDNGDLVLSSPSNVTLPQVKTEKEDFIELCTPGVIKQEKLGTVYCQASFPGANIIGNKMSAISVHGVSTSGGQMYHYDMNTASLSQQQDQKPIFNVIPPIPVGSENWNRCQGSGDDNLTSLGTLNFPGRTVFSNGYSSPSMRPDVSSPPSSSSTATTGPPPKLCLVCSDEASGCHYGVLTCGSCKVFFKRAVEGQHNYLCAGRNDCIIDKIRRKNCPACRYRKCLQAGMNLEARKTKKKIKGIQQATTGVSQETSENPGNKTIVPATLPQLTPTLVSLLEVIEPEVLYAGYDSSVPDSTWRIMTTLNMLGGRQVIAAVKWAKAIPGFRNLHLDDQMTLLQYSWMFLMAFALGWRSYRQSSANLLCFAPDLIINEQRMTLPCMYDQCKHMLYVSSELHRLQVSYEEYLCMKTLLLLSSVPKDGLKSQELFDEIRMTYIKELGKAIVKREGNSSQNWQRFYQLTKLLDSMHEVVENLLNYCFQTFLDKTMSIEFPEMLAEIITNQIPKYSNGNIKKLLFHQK
In short: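 Transient MRTU transfection of HepG2 (GAL4-UAS reporters, exogenous NR-GAL4 chimeras), 24 h dosing. Readout: reporter transcript via RT-PCR + capillary electrophoresis fluorescence. Positive direction vs DMSO baseline.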

[9] = molecular target: Oxysterols receptor LXR-alpha (Homo sapiens) (UniProt Q13133); assay: ATG_LXRa_TRANS: Attagene TRANS-FACTORIAL HepG2 Assay for human Liver X Receptor alpha (LXRa) (AID 2282980); conditions: HepG2 Attagene TRANS reporter, LXRa transactivation
In short: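 In this multiplexed TRANS system, compounds act on HepG2 cells carrying GAL4-UAS reporter units and a receptor-GAL4 fusion for 24 h. Induced reporter RNA is amplified, fluorescently labelled and sized by capillary electrophoresis, with DMSO as baseline.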

[10] = molecular target: Hepatocyte nuclear factor 4-alpha (Homo sapiens) (UniProt P41235); assay: ATG_HNF4a_TRANS: Attagene TRANS-FACTORIAL HepG2 Assay for human Hepatocyte Nuclear Factor 4 alpha (HNF4a) (AID 2282982); conditions: HepG2 HNF4a transactivation reporter, mRNA readout
Hepatocyte nuclear factor 4-alpha (Homo sapiens), sequence (P41235 whole entry, looked up, the tested form may be a part): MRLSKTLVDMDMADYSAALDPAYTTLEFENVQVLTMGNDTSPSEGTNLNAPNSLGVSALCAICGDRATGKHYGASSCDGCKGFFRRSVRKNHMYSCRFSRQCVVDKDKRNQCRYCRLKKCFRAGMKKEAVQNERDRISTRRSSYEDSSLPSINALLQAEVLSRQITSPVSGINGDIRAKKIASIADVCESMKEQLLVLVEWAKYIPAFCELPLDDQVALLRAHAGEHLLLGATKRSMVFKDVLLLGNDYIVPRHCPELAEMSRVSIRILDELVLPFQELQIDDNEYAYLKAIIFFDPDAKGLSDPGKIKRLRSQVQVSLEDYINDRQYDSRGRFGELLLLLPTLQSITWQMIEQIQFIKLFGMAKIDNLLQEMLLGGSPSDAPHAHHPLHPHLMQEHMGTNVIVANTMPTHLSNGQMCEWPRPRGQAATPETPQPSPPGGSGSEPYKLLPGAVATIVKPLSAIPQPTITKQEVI
In short: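 In this trans-factorial format, a chimeric HNF4a-GAL4 fusion drives a GAL4-UAS reporter in transfected HepG2 liver cells. After 24 h treatment, reporter mRNA induction is measured by RT-PCR with capillary electrophoresis, relative to DMSO.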

[11] = ATG_M_06_TRANS: Attagene TRANS-FACTORIAL HepG2 Assay for M06 Transcription Factor (Internal Marker) (AID 2282983); conditions: HepG2 Attagene TRANS M06 internal marker reporter
In short: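 Multi-reporter-transfected HepG2, 24 h treatment; reporter transcripts quantified via RT-PCR, primer-extension labelling and CE. DMSO-normalized gain-of-signal fit.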

[12] = ATG_M_32_TRANS: Attagene TRANS-FACTORIAL HepG2 Assay for M32 Transcription Factor (Internal Marker) (AID 2282984); conditions: HepG2 Attagene TRANS M32 internal marker reporter
In short: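 After 24 h dosing of transfected HepG2 cells, total RNA was reverse-transcribed, reporter sequences PCR-amplified, 6-FAM labelled by primer extension and HpaI-digested before capillary electrophoresis. Signal increase over DMSO was fitted.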

[13] = molecular target: Nuclear receptor subfamily 4 group A member 2 (Homo sapiens) (UniProt P43354); assay: ATG_NURR1_TRANS: Attagene TRANS-FACTORIAL HepG2 Assay for human Nuclear Receptor Related Protein 1 (NURR1) (AID 2282985); conditions: HepG2 Attagene TRANS reporter, mRNA readout
In short: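 Chimeric NR-Gal4 fusion activity measured in HepG2 after 24 h treatment. Reporter transcripts detected by RT-PCR and capillary electrophoresis fluorescence; positive-direction curve fitting against DMSO.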

[14] = molecular target: Transcriptional activator Myb (Homo sapiens) (UniProt P10242); assay: ATG_Myb_CIS: Attagene CIS-FACTORIAL HepG2 Assay for human Myeloblastosis (Myb) Proto-Oncogene Transcription Factor (AID 2282986; active = hit-call score of the fitted dose curve at least 0.9, where 1 is the maximum; inactive = score below 0.9); conditions: HepG2 Attagene CIS-FACTORIAL Myb reporter transcription; actives raise or lower the signal
Transcriptional activator Myb (Homo sapiens), sequence (P10242 whole entry, looked up): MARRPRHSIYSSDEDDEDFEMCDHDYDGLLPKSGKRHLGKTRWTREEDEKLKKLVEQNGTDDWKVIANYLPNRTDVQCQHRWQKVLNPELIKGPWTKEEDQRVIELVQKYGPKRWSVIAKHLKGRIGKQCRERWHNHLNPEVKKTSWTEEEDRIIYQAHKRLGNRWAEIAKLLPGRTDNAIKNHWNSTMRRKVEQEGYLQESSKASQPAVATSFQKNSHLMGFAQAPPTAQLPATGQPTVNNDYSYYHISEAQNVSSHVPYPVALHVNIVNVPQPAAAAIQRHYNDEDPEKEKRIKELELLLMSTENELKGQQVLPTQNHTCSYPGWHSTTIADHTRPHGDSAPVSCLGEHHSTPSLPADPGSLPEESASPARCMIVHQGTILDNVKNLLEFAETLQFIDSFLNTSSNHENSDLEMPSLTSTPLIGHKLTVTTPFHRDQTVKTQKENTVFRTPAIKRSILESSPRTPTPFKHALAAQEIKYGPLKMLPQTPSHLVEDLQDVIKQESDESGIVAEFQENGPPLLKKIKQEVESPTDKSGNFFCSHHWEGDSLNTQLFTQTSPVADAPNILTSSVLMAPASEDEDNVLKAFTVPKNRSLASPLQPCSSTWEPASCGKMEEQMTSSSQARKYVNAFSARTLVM
In short: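 HepG2, transient MRTU transfection (cis-element promoters, endogenous TF activity), 24 h compound exposure. Readout: reporter mRNA via RT-PCR, 6-FAM labeling, HpaI digest, capillary electrophoresis. Gain/loss fit vs DMSO.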

[15] = molecular target: Estrogen receptor (Homo sapiens) (UniProt P03372); assay: ATG_ERa_TRANS: Attagene TRANS-FACTORIAL HepG2 Assay for human Estrogen Receptor alpha (ERa) (AID 2282970); conditions: HepG2 Attagene TRANS ERa GAL4 reporter, mRNA
Estrogen receptor (Homo sapiens), sequence (P03372 whole entry, looked up, the tested form may be a part): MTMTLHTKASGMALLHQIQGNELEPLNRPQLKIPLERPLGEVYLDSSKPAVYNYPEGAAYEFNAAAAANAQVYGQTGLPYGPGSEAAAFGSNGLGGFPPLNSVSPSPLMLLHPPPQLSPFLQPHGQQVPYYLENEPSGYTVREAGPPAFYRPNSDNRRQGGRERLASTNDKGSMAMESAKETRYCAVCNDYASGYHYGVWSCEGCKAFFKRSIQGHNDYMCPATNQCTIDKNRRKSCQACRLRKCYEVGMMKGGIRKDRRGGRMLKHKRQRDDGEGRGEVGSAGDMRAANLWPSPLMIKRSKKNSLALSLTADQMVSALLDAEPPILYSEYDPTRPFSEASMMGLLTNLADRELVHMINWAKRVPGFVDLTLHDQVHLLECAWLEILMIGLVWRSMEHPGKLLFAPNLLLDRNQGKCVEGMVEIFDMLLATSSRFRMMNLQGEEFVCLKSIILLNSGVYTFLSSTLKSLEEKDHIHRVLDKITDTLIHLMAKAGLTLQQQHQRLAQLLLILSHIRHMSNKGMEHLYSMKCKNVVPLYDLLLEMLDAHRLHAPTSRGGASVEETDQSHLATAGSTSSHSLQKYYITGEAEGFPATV
In short: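 Signal derives from fluorescence of labelled reporter PCR fragments separated by capillary electrophoresis. HepG2 cells transiently carrying multiple GAL4-UAS reporter units were treated 24 hours, and induction above DMSO baseline was fitted as activity.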

[16] = ATG_GAL4_TRANS: Attagene TRANS-FACTORIAL HepG2 Assay for GAL4 (Internal Marker) (AID 2282976); conditions: HepG2 Attagene TRANS GAL4 internal marker reporter
In short: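 Liver HepG2 line bearing multiplexed GAL4-UAS reporter constructs; 24 h chemical treatment. Transcripts were quantified as fluorescent fragments on capillary electrophoresis after RT-PCR and HpaI cut, with activity fitted upward from DMSO.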

[17] = molecular target: Oxysterols receptor LXR-beta (Homo sapiens) (UniProt P55055); assay: ATG_LXRb_TRANS: Attagene TRANS-FACTORIAL HepG2 Assay for human Liver X Receptor beta (LXRb) (AID 2282981); conditions: HepG2 Attagene TRANS GAL4-LXRb reporter, mRNA
Oxysterols receptor LXR-beta (Homo sapiens), sequence (P55055 whole entry, looked up, the tested form may be a part): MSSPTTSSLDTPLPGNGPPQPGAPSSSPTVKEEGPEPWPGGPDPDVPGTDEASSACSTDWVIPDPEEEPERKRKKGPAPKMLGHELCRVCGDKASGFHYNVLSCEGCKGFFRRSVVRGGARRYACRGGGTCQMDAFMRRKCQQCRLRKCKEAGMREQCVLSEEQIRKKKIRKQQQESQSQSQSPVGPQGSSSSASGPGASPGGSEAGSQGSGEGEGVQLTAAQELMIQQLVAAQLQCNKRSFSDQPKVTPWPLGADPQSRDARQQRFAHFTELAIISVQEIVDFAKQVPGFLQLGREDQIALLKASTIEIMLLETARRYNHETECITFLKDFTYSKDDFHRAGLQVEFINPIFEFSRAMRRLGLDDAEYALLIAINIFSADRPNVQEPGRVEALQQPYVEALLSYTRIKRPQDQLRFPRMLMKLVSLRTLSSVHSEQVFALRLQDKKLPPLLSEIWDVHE
In short: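 Measures induction of a Gal4-driven reporter transcript in HepG2 cells expressing an exogenous LXRb-Gal4 fusion. Cells are exposed to compound for 24 h before RNA isolation and RT-PCR with capillary electrophoresis detection.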

[18] = molecular target: Steroid hormone receptor ERR1 (Homo sapiens) (UniProt P11474); assay: ATG_ERRa_TRANS: Attagene TRANS-FACTORIAL HepG2 Assay for human Estrogen-Related Receptor alpha (ERRa) (AID 2282971); conditions: HepG2 Attagene TRANS reporter, ERRa transactivation
Steroid hormone receptor ERR1 (Homo sapiens), sequence (P11474 whole entry, looked up, the tested form may be a part): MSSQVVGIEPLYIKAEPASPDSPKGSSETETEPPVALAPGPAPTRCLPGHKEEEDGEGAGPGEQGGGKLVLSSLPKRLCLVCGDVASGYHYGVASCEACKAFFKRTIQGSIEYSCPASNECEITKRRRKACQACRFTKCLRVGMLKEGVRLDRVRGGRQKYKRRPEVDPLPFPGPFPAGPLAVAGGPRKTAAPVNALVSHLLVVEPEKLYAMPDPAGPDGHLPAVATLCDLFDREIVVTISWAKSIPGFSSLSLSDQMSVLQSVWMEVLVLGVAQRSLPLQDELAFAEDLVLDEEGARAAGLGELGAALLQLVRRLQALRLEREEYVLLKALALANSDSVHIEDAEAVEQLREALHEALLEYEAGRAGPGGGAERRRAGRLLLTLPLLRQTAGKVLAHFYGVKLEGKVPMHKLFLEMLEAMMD
In short: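 Signal gain relative to DMSO for an ERRa-Gal4 chimeric receptor, read as reporter mRNA by RT-PCR/capillary electrophoresis. Human HepG2 liver cells, transient multiplex reporter transfection, 24 h chemical exposure.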

[19] = molecular target: Estrogen-related receptor gamma (Homo sapiens) (UniProt P62508); assay: ATG_ERRg_TRANS: Attagene TRANS-FACTORIAL HepG2 Assay for human Estrogen-Related Receptor gamma (ERRg) (AID 2282977); conditions: HepG2 Attagene TRANS reporter, ERRg transactivation;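 also: hits increase reporter signal over DMSO so potencies reflect activators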
Estrogen-related receptor gamma (Homo sapiens), sequence (P62508 whole entry, looked up, the tested form may be a part): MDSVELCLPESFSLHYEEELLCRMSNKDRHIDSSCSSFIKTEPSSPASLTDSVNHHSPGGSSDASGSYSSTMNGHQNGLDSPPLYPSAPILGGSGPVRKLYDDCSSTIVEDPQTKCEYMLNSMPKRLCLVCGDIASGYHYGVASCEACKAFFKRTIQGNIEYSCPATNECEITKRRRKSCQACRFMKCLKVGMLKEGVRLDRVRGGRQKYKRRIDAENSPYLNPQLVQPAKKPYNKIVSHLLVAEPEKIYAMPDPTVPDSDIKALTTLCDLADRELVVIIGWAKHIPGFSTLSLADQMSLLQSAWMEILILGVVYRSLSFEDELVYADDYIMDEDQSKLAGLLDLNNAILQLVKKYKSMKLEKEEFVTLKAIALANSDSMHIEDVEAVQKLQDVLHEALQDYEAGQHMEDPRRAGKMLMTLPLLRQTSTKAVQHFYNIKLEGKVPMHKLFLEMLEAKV
In short: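 Induction of reporter transcripts through a chimeric NR-Gal4 protein is quantified in transfected human HepG2 liver cells after 24 h chemical exposure, using RT-PCR with capillary electrophoresis detection and DMSO as baseline.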

[20] = molecular target: Bile acid receptor (Homo sapiens) (UniProt Q96RI1); assay: ATG_FXR_TRANS: Attagene TRANS-FACTORIAL HepG2 Assay for Farnesoid X Receptor (FXR) (AID 2282979); conditions: HepG2 Attagene TRANS FXR-GAL4 reporter transcription;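 also: hits raise reporter mRNA above DMSO so AC50 marks FXR activation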
Bile acid receptor (Homo sapiens), sequence (Q96RI1 whole entry, looked up, the tested form may be a part): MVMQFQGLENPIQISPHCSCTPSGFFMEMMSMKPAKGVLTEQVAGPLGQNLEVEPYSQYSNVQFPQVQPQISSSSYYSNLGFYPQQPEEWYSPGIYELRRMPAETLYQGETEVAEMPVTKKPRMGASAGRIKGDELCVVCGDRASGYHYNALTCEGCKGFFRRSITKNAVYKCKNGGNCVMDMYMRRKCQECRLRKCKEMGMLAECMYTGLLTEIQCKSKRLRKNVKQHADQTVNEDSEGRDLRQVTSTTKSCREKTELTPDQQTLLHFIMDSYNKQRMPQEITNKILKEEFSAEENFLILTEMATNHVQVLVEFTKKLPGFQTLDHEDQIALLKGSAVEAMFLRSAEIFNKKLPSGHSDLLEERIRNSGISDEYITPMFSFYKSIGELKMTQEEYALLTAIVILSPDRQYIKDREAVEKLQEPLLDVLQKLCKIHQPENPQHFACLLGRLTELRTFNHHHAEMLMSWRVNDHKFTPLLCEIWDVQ
In short: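 After 24 h chemical treatment of transfected HepG2 cells, GAL4-UAS reporter transcripts driven by an exogenous FXR-GAL4 fusion were measured by RT-PCR and capillary electrophoresis. Increases over DMSO were fitted.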

Measured: AC50

N=C1N=C(N)c2ccccc21
not listed: [15] | [16] | [17] | [18] | [19] | [20]
inactive: all other assays above

CN(C)C
not listed: [8] | [10] | [11] | [13] | [18] | [19] | [20]
inactive: all other assays above

Cc1cc(N)n(-c2ccccc2)n1
not listed: [7] | [8] | [10] | [12] | [15] | [16] | [17] | [20]
inactive: all other assays above

CCC(CC)CO
inactive: [1] | [2] | [3] | [4] | [5] | [15] | [6] | [7] | [10] | [12] | [14]

C=C1CC[C@H]2O[C@]2(C)CC[C@@H]2[C@@H]1CC2(C)C
not listed: [10] | [16] | [18] | [19]
inactive: all other assays above

[O-]/[N+](=N\O)c1ccccc1
not listed: [7] | [8] | [13] | [15] | [16] | [17] | [19] | [20]
inactive: all other assays above

O=C(c1ccc(OCCN2CCCCC2)cc1)c1c(-c2ccc(O)cc2)sc2cc(O)ccc12
inactive: [1] | [3] | [4] | [6] | [7] | [8] | [9] | [17] | [10] | [11] | [12] | [13] | [14]
active: [1] 11.1 µM and 15.5 µM | [3] 14.7 µM | [6] 11.1 µM and 8.64 µM and 12 µM | [14] 18.5 µM

Brc1cc(Br)cc(Br)c1
active: [3] 100 µM | [4] 65 µM
not listed: [7] | [9] | [15] | [16]
inactive: all other assays above

N#CCCNCCC#N
not listed: [7] | [8] | [18] | [19] | [20]
inactive: all other assays above

CCCCOCC(C)OCC(C)O (stereo not drawn)
not listed: [7] | [8] | [11] | [13] | [16] | [18] | [19] | [20]
inactive: all other assays above

CC1COC(=O)O1 (stereo not drawn)
active: [6] 10.3 nM
not listed: [7] | [10] | [13] | [15] | [19] | [20]
inactive: all other assays above

C[C@H](CCC(=O)O)[C@H]1CC[C@H]2[C@@H]3CC[C@@H]4C[C@H](O)CC[C@]4(C)[C@H]3CC[C@]12C
inactive: [2] | [5] | [6] | [8] | [9] | [11] | [12] | [14]
active: [1] 35.1 µM | [3] 43 µM | [4] 17.7 µM | [15] 26.3 µM | [13] 27.7 µM

O=C(O)c1ccccc1O
not listed: [8] | [10] | [11] | [13] | [20]
inactive: all other assays above

CCCCOCCOC(=O)c1ccccc1C(=O)OCCOCCCC
active: [4] 11 µM | [13] 45.3 µM
not listed: [8] | [9] | [10] | [15] | [16] | [18] | [19]
inactive: all other assays above

CCCO[Si](OCCC)(OCCC)OCCC
not listed: [9] | [10] | [17] | [18] | [19] | [20]
inactive: all other assays above

COC(=O)C(C)Oc1ccc(Oc2ncc(C(F)(F)F)cc2Cl)cc1 (stereo not drawn)
active: [3] 133 µM | [4] 42.8 µM
not listed: [7] | [8] | [16] | [18] | [20]
inactive: all other assays above

C#C[C@]1(O)CC[C@H]2[C@@H]3CCc4cc(O)ccc4[C@H]3CC[C@@]21C
inactive: [1] | [3] | [6] | [7] | [8] | [9] | [17] | [10] | [11] | [12] | [13] | [14]
active: [1] 19.2 µM and 19.8 µM | [3] 100 µM | [6] 59.6 µM [middle of 4 runs] | [14] 156 µM and 172 µM
